The values that follow come from PubChem BioAssay (Tox21).

Structures are written as SMILES. Records with an inconclusive call do not appear. The source made the active and inactive calls. Unless noted, calls come from the whole dose curve; as a rule, active = well fitted curve in the direction sought with a large enough effect in the repeat runs; inconclusive = weak or mixed curves; inactive = no such curve, though single readings can be large; an effect the other way counts as inactive or inconclusive.

Assay [1] can be described thus: qHTS assay to identify small molecule agonists of the peroxisome proliferator-activated receptor delta (PPARd) signaling pathway - cell viability counter screen (AID 743211). Note: nearly all actives have a fitted effect of over 55% in size. Note: potency is the fitted concentration of half-maximal effect. A digest of the protocol: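 In the same wells used for beta-lactamase reporter measurement, cytotoxicity is scored by CellTiter-Glo. HEK293H PPARd-bla cells receive compound for 17 h at 37C following a 5 h settling period.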
On the technique in general: In qHTS, concentration-response curves come from the screen itself.

A short description of assay [2]: qHTS assay to identify small molecule antagonists of the peroxisome proliferator-activated receptor delta (PPARd) signaling pathway - cell viability counter screen (AID 743213). Note: nearly all actives have a fitted effect of over 50% in size. Note: potency is the fitted concentration of half-maximal effect. A digest of the protocol: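 Luminescence from CellTiter-Glo, added after the bla read and incubated 30 min at room temperature, gives viability of HEK293H PPARd-bla cells exposed to compounds for 17 h at 37 C with 300 nM L165041.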

The nature of assay [3]: qHTS assay to identify small molecule agonists of the farnesoid-X-receptor (FXR) signaling pathway - cell viability counter screen (AID 743218). Note: nearly all actives have a fitted effect of over 45% in size. The procedure, abridged:
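Readout: CellTiter-Glo luminescence, 30 min RT, multiplexed after the FXR-bla FRET reading. HEK 293T FXR-UAS-bla cells received compound 5 h post-plating and were incubated 16 h at 37 C.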

A short description of assay [4]: qHTS assay to identify small molecule antagonists of the farnesoid-X-receptor (FXR) signaling pathway - cell viability counter screen (AID 743221; active = well fitted cell-killing curve with a large enough effect in the repeat runs, not every such curve was filed as active; note: nearly all actives have a fitted effect of over 50% in size). The procedure, abridged: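 Here viability was scored by luminescence after CellTiter-Glo addition to wells already read for beta-lactamase. Prior treatment: compound plus CDCA (50 uM final), 16 h, 37 C, HEK 293T FXR-bla cells.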

A short description of assay [5]: qHTS assay to identify small molecule antagonists of the vitamin D receptor (VDR) signaling pathway - cell viability counter screen (AID 743225). Note: nearly all actives have a fitted effect of over 50% in size. Note: potency is the fitted concentration of half-maximal effect. A digest of the protocol: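 Compounds were pinned onto VDR-bla HEK 293T cells together with 1-alpha,25-dihydroxyvitamin D3 at 3 nM final. After 16 h at 37C and 5% CO2 plus the reporter readout, cell viability was measured by CellTiter-Glo luminescence (30 min, room temperature).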

Assay [6] in a line: qHTS assay to identify small molecule agonists of the endoplasmic reticulum stress response signaling pathway (AID 1159516; active = well fitted activation curve with a large enough effect in the signal ratio in the repeat runs, not every such curve was filed as active; the % refers to the signal ratio). The procedure, abridged:
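Beta-lactamase expression from the ER stress response element in HeLa reporter cells is quantified with the LiveBLAzer B/G FRET substrate, read at 405 nm excitation after 2 hr at room temperature, following 5 hr compound treatment at 37 C.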

The nature of assay [7]: qHTS assay to identify small molecule agonists of the endoplasmic reticulum stress response signaling pathway - cell viability counter screen (AID 1159517; calls by dose curve; note: nearly all actives have a fitted effect of over 50% in size; note: potency is the fitted concentration of half-maximal effect). A digest of the protocol: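 Steps: seed 1,500 ESRE-bla HeLa cells per well; incubate overnight at 37 C, 5% CO2; add compounds in DMSO for 5 hr; run FRET substrate 2 hr RT; add CellTiter-Glo, wait 30 min, read luminescence.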

Assay [8] is described as follows: qHTS assay to identify small molecule antagonists of the retinoid-related orphan receptor gamma (ROR-gamma) signaling pathway - cell viability counter screen (AID 1159520). Note: nearly all actives have a fitted effect of over 50% in size. Note: potency is the fitted concentration of half-maximal effect. A digest of the protocol:
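Tet-on ROR gamma CHO cells were given compounds for 2 hr, then doxycycline hyclate at 1 uM final, and incubated 16 hr at 37 C. Viability was measured as ATP content by CellTiter-Glo luminescence.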

Assay [9] is described as follows: qHTS assay to identify small molecule agonists of the AP-1 signaling pathway - cell viability counter screen (AID 1159525; calls by dose curve; note: nearly all actives have a fitted effect of over 55% in size; note: potency is the fitted concentration of half-maximal effect). The procedure, abridged: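 Same-well cytotoxicity counter screen of the Tox21 10K library in ME-180 cells. The readout is ATP-dependent luminescence after 5 h compound treatment. Data are normalised to DMSO and tetra n-octyl ammonium bromide controls.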

A short description of assay [10]: qHTS assay to identify small molecule agonists of the AP-1 signaling pathway (AID 1159526; calls by dose curve).
Assay [11] addresses Vitamin D3 receptor (Homo sapiens) (UniProt P11473). Put plainly: qHTS assay to identify small molecule agonists of the vitamin D receptor (VDR) signaling pathway (AID 743222; calls by dose curve). A digest of the protocol: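 Following 4 h attachment at 37C, VDR-bla cells (2,000 per well) received DMSO-dissolved compounds or controls. After 16 h incubation, LiveBLAzer B/G FRET substrate was added and fluorescence read 2 h later at room temperature.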

Assay [12] in a line: qHTS assay to identify small molecule agonists of the vitamin D receptor (VDR) signaling pathway - cell viability counter screen (AID 743224). Note: nearly all actives have a fitted effect of over 50% in size. Note: potency is the fitted concentration of half-maximal effect. A digest of the protocol:
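In parallel with the bla FRET readout, cytotoxicity toward VDR-bla cells after 16 h compound exposure was assessed by CellTiter-Glo, with luminescence recorded after a 30 min room-temperature incubation.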

In assay [13] the target is Nuclear receptor ROR-gamma (Homo sapiens) (UniProt P51449). Put plainly: qHTS assay to identify small molecule antagonists of the retinoid-related orphan receptor gamma (ROR-gamma) signaling pathway (AID 1159521; note: nearly all actives have a fitted effect of over 50% in size; note: potency is the fitted concentration of half-maximal effect). The procedure, abridged:
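Test compounds were applied to Tet-on RORγ CHO cells 2 h ahead of doxycycline hyclate (1 uM final). Luciferase reporter activity was quantified by luminescence after 16 h at 37 C and 5% CO2.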

Assay [14] has as its target Vitamin D3 receptor (Homo sapiens) (UniProt P11473). Nature of the assay: qHTS assay to identify small molecule antagonists of the vitamin D receptor (VDR) signaling pathway (AID 743223; active = well fitted inhibition curve with a large enough effect in the signal ratio in the repeat runs, not every such curve was filed as active; the % refers to the signal ratio). A digest of the protocol: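 Inhibition of agonist-driven VDR signalling is scored in VDR-bla cells: 3 nM final 1alpha,25-dihydroxyvitamin D3 plus compound, 16 h at 37C, then beta-lactamase detection by FRET substrate fluorescence after 2 h.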

Assay [15] concerns the target Peroxisome proliferator-activated receptor delta (Homo sapiens) (UniProt Q03181). Nature of the assay: qHTS assay to identify small molecule agonists of the peroxisome proliferator-activated receptor delta (PPARd) signaling pathway (AID 743212; calls by dose curve). A digest of the protocol: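 Read-out: beta-lactamase FRET fluorescence after 2 h room-temperature incubation with LiveBLAzer B/G substrate. Cells were HEK293H carrying a UAS-bla reporter for PPARd, treated at 37 C with DMSO-dissolved compounds.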

For assay [16], the target named is Retinoic acid receptor RXR-alpha (Homo sapiens) (UniProt P19793). Put plainly: qHTS assay to identify small molecule agonists of the RXR signaling pathway (AID 1159527; calls by dose curve; note: nearly all actives have a fitted effect of over 35% in size). The procedure, abridged:
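Using 9-cis retinoic acid as the reference agonist, chemicals were tested in HEK 293T cells […] for 16 hr; substrate loading lasted 2 hr at room temperature.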

For assay [17], the target named is Peroxisome proliferator-activated receptor delta (Homo sapiens) (UniProt Q03181). Nature of the assay: qHTS assay to identify small molecule antagonists of the peroxisome proliferator-activated receptor delta (PPARd) signaling pathway (AID 743215; active = well fitted inhibition curve with a large enough effect in the signal ratio in the repeat runs, not every such curve was filed as active; the % refers to the signal ratio;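 note: cells stimulated with agonist L165041 at 300 nM final during compound exposure; series mostly up to about 62 µM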). A digest of the protocol:
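Fluorescence from cleaved LiveBLAzer B/G FRET substrate (2 h, room temperature) reports PPARd-driven beta-lactamase in HEK293H UAS-bla cells. Cells had been treated 17 h at 37 C with compound plus 300 nM final L165041.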

In assay [18] the target is Bile acid receptor (Homo sapiens) (UniProt Q96RI1). Put plainly: qHTS assay to identify small molecule agonists of the farnesoid-X-receptor (FXR) signaling pathway (AID 743220; active = well fitted activation curve with a large enough effect in the signal ratio in the repeat runs, not every such curve was filed as active; the % refers to the signal ratio). A digest of the protocol:
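FXR-UAS-bla HEK 293T cells carrying a UAS-driven beta-lactamase reporter were plated for 5 h at 37C/5% CO2, then exposed to DMSO-dissolved Tox21 10K compounds for 16 h at 37C. A LiveBLAzer B/G FRET substrate was loaded for 2 h at room temperature before fluorescence reading.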

Peroxisome proliferator-activated receptor delta (Homo sapiens), sequence (Q03181 whole entry, looked up): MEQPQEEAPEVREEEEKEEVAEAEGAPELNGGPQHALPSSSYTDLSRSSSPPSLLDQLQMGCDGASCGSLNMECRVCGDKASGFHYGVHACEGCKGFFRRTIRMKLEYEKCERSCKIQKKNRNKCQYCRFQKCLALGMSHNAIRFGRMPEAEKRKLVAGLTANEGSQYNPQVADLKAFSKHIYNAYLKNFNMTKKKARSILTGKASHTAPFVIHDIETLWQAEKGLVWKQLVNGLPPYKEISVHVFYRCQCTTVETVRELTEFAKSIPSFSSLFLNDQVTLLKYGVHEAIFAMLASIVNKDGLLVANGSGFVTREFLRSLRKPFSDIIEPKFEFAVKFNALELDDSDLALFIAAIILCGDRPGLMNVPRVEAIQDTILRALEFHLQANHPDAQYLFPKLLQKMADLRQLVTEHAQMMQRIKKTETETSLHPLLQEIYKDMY
Vitamin D3 receptor (Homo sapiens), sequence (P11473 whole entry, looked up): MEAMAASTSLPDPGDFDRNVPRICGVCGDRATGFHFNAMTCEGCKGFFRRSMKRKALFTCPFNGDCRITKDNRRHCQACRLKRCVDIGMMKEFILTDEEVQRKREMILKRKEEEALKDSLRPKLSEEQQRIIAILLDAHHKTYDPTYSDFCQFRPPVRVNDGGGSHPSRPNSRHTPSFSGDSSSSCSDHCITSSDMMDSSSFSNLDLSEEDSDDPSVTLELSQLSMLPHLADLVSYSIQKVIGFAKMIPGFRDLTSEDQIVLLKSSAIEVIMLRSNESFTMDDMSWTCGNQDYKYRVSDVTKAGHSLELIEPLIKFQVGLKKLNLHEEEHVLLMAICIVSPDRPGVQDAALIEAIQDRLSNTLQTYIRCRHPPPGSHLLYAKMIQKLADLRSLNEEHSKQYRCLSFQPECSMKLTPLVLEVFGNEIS
Retinoic acid receptor RXR-alpha (Homo sapiens), sequence (P19793 whole entry, looked up): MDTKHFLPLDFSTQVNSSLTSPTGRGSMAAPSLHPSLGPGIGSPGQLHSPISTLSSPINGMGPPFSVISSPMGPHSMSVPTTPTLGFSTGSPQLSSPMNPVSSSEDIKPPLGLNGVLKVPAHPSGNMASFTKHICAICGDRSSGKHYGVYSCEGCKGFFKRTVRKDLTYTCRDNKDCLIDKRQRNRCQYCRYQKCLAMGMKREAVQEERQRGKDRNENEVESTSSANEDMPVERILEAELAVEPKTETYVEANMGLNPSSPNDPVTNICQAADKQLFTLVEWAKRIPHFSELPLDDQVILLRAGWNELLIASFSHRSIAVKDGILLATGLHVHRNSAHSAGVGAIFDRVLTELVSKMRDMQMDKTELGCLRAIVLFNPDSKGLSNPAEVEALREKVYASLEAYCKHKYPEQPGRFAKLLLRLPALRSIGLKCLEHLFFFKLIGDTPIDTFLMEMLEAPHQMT
Bile acid receptor (Homo sapiens), sequence (Q96RI1 whole entry, looked up): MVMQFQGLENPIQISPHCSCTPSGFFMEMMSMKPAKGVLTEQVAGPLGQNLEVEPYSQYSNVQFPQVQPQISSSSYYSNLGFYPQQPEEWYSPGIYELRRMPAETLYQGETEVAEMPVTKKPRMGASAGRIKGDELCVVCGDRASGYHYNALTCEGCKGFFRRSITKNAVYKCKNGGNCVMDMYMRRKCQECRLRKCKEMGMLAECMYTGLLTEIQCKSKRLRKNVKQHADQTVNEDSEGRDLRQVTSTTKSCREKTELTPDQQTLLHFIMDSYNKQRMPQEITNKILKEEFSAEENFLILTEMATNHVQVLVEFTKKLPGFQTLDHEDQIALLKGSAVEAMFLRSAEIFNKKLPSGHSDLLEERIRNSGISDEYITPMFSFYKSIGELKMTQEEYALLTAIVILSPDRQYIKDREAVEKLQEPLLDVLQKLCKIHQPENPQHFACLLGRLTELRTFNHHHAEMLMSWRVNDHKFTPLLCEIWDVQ

With `CCCCn1cc[n+](C)c1.[Cl][Fe-]([Cl])([Cl])[Cl]`, the Potency entry in assay [1], in assay [2], in assay [3], in [4], in [5] and in [6] was “inactive” each time. For the same compound, the Potency entry in assay [7], in assay [8], in assay [9] and in [10] was “inactive” each time.
Consider `COP(=O)(OC)Oc1ccc([N+](=O)[O-])cc1`, for which the Potency result in assay [1], in [2], in assay [3], in [4], in [11] and in assay [12] was “inactive” throughout. Also, the Potency result in assay [5], in assay [7], in [8], in assay [13], in [9] and in [10] was “inactive” each time.
On to `CN1CCc2cc3c(cc2C1O)OCO3` (stereo not given), for which the Potency result in assay [1], in assay [3], in [4], in assay [5], in [7] and in assay [8] was “inactive” each time. Moreover, the Potency entry in assay [13], in assay [9] and in assay [10] was “inactive” each time.
As for `Fc1ccc(C(OCCN2CCN(CCCc3ccccc3)CC2)c2ccc(F)cc2)cc1`, the Potency is 16.8 µM (active) in assay [1]; 26.6 µM (active) in assay [2]; 29.8 µM (active) in assay [12]; 21.3 µM (active) in assay [5]; 26.8 µM (active) in assay [7]; 29.8 µM (active) in assay [8]. Further, the Potency is 13.3 µM (active) in assay [13] and 21.3 µM (active) in assay [9].
As for `CCO/N=C(\CC)C1=C(O)CC(c2c(C)cc(C)cc2C)CC1=O` (stereo not given), the Potency entry in assay [1], in assay [6], in assay [7], in [13], in [9] and in assay [10] was “inactive” in each case.
`CC(Cc1ccc(OCC(=O)O)cc1)NCC(O)c1csc(C(F)(F)F)n1` (stereo not given): the Potency result in [1], in assay [2], in assay [3], in assay [4], in assay [11] and in assay [14] was “inactive” throughout. The Potency entry in assay [12], in assay [5], in [7], in [8], in assay [13] and in assay [9] was “inactive” each time. In addition, in assay [10], the Potency result is “inactive”.
Regarding `Cc1cccc(Cc2cnc[nH]2)c1C`, the Potency result in [1], in [15], in assay [3], in assay [4], in assay [14] and in [12] was “inactive” in each case. Besides, the Potency entry in [5], in assay [7], in [13], in assay [9] and in assay [16] was “inactive” in each case.
In the case of `CN1[C@@H]2CC[C@H]1CC(O)C2` (stereo not given in full), the Potency entry in assay [1], in assay [15], in assay [2], in assay [17], in [3] and in assay [4] was “inactive” throughout. Moreover, the Potency entry in [11], in [14], in [12], in assay [5], in [6] and in assay [7] was “inactive” throughout. The Potency result in [9] and in [10] was “inactive” throughout.
Take `O.O.O.O=C([O-])[C@H]([O-])[C@@H]([O-])C(=O)[O-].O=C([O-])[C@H]([O-])[C@@H]([O-])C(=O)[O-].[K+].[K+].[Sb+3].[Sb+3]`: the Potency entry in assay [2], in assay [3], in assay [18], in assay [12], in assay [5] and in assay [6] was “inactive” each time.
For the compound `CC#C[C@]1(O)CC[C@H]2[C@@H]3C[C@H](C)C4=CC(=O)CC[C@]4(C)[C@H]3CC[C@@]21C`, the Potency entry in [1], in assay [2], in assay [4], in assay [12], in [5] and in assay [6] was “inactive” each time. Further, the Potency entry in assay [7], in assay [8] and in [9] was “inactive” each time. In addition, in assay [13], the Potency was 26.6 µM (active).
`O=C(N[C@@H]1N=C(c2ccccc2F)c2cccc3c2N(CC3)C1=O)c1cc2ccccc2[nH]1`: the Potency entry in assay [1], in [15], in assay [3], in assay [4], in assay [11] and in assay [14] was “inactive” in each case. Besides, the Potency result in assay [12], in [5], in assay [6], in assay [7], in assay [8] and in [9] was “inactive” each time. Further, the Potency entry in assay [16] is “inactive”.
For `O=S(=O)(O)F`, the Potency entry in assay [1], in assay [15], in assay [18], in assay [11], in assay [14] and in assay [12] was “inactive” throughout. The Potency result in assay [5], in assay [6], in assay [7], in assay [8], in assay [9] and in [10] was “inactive” in each case. Also, the Potency entry in assay [16] is “inactive”.
